Experimental findings from PubChem BioAssay (NCATS) are described below.

Each structure is given as a SMILES string. Where “and” joins values, the source holds several entries; their conditions need not be identical. Equal values may be shown once. Records with an inconclusive call do not appear. A number with no mark means an inactive call. Calls of active or inactive are those of the source. The call rests on the fitted dose curve; in most records, active means well fitted activation curve with a large enough effect; inconclusive means small, poorly fitted or top-dose-only effect; inactive means no such curve, though single readings can be large or run the other way. Starred links: 1 amine or outer side, 2 acyl side, 3 side chain; linkers in the order of their positions; H or OH if unused. Positions of bridges follow the written chain, without caps; N, C: chain ends. Non-standard residues stand in square brackets, D forms with d. Residues, ends and D or L forms follow the SMILES beside them. Chains are numbered I, II in the order given. Actinocin(9to1) = Cc1c2oc3c(C)ccc(C(=O)[*:1])c3nc-2c(C(=O)[*:2])c(N)c1=O; NMeV = CN[C@H](C(=O)O)C(C)C; Sar = CNCC(=O)O
Potency means the concentration at half of the fitted maximal effect.

For the test, the target named is Cellular tumor antigen p53 (Homo sapiens) (UniProt P04637). In words: Primary qHTS for small molecule compounds that upregulate eGFP-tagged delta133p53alpha (in N-terminal) cells. (AID 2060322). Further: nearly all actives have a fitted effect of over 75% in size.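 On activation: series mostly up to about 56 µM; 0% = DMSO vehicle and 100% = reference activator.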 To be noted: NCI-H358 eGFP-delta133p53alpha fluorescence, 24 h; activation: stronger effect = higher value. The essentials: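 NCI-H358 cells pre-induced 24 h with 10 ng/ml doxycycline to express N-terminal eGFP-delta133p53alpha, then dosed 24 h at 37C without doxycycline; fixed, Hoechst-stained, GFP intensity by laser scanning cytometry, normalized to DMSO (0%) and 57.5 uM 5-azacytidine (100%).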
Sequence of Cellular tumor antigen p53 (Homo sapiens) (P04637 whole entry, looked up): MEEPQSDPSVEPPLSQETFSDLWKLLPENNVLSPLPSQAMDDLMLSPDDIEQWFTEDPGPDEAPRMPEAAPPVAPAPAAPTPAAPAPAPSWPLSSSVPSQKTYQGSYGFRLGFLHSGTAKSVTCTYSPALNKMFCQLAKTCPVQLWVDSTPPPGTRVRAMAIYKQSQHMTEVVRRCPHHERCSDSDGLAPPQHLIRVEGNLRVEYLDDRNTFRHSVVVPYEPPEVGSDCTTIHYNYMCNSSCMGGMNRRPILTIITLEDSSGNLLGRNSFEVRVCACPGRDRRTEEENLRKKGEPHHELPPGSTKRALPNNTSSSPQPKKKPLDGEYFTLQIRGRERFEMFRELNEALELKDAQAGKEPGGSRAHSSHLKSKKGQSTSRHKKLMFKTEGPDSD
On to `C[C@@H](O)[C@H]1C(=O)N2C(C(=O)OCOC(=O)C(C)(C)C)=C(SC3CN(C4=NCCS4)C3)[C@H](C)[C@H]12`, for which the activation was -12.3%.
Same read-out and setting: with `COc1ccc(C(=O)c2ccccc2O)c(O)c1` the figure was 10.9%.
For `CC(=CC(=O)Nc1ccccc1C(=O)O)c1ccc2ccccc2c1`, the activation was -15.6%.
On the same count and under the same terms, under `CC(C)(C)NCC(O)COc1ccccc1OCC1CCCO1` (stereo not given) stands 10.9%; under `CC(=O)OC[C@H]1O[C@@H](n2ncc(=O)[nH]c2=O)[C@H](OC(C)=O)[C@@H]1OC(C)=O`, -7.53%.
For `CC(C)N=C(N)/N=C(\N)Nc1ccc(Cl)cc1`, the activation was 0.837%.
Regarding `O=C(OCc1ccccc1)c1ccc(O)cc1`, the activation is -15.3%.
For `COc1nc(N)nc2c1ncn2[C@@H]1O[C@H](CO)[C@@H](O)[C@@H]1O`, the activation was -17.5% and 19.2%.
Take `Nc1cccc(-c2csc(NC(=O)CCCCCCC(=O)NO)n2)c1`: the activation was 139%.
On the same count and under the same terms, under `CCC(CC)(CC(=O)Nc1cccc(/C=C/c2nc(C3CCC3)cs2)c1)C(=O)O` stands 24.3%; under `O=C(O)c1ccc(-c2cc3cccnc3c(-c3ccc4nonc4c3)n2)cc1`, 3.89%; under `C/C=C/c1ccc(O)c(OC)c1`, -0.837%.
For the molecule `C[n+]1cc2c3c(ccc2c2ccc4cc5c(cc4c21)OCO5)OCO3`, the Potency is 1.9 µM (active) and 2.39 µM (active).
For `CCCc1ncc(C[n+]2ccccc2C)c(N)n1`, the activation is 13.4%.
Turning to `CCC(=C(CC)c1ccc(O)cc1)c1ccc(O)cc1`, the activation is -17%.
Turning to `O=C1c2c(O)cccc2[C@@H]([C@@H]2O[C@H](CO)[C@@H](O)[C@H](O)[C@H]2O)c2cc(CO)cc(O)c21`, the activation is -15.3%.
As to `NC(=O)C1(N2CCCCC2)CCN(CCCC(=O)c2ccc(F)cc2)CC1`, the activation was 14.2%.
The same measure, in the same setting: under `Cc1cc(Nc2cc(N3CCN(C)CC3)nc(C=Cc3ccccc3)n2)n[nH]1` stands 51.8%; under `CC(C=CC=C(C)C=CC1=C(C)CCCC1(C)C)=CC=CC=C(C)C=CC=C(C)C=CC1=C(C)CCCC1(C)C`, 13.6%.
In the case of `COc1ccc2c(c1)CCCC2=O`, the activation is 18.6%.
As for `CC(C)(Oc1ccc(Cl)cc1)C(=O)O`, the activation is -18.4%.
Still for that read-out and setting: with `C[C@H]1C[C@H]2[C@@H]3CCC4=CC(=O)C=C[C@]4(C)[C@@H]3C(=O)C[C@]2(C)[C@@]1(O)C(=O)CO` the figure was -19.3%; with `CCCOc1ccc2c(c1)CC[C@@H]1[C@@H]2CC[C@]2(C)C(OC)CC[C@@H]12` (stereo not given in full), 0.565%.
As for `O=c1cc(CO)occ1O`, the activation is -9.6%.
For `O=C(CCN1CCN(CCO)CC1)N1c2ccccc2Sc2ccc(C(F)(F)F)cc21`, the activation was -5.08%.
The same measure, in the same setting: under `CN1N=C(C(N)=O)CCC1=O` stands -6.21%.
On the same count and under the same terms, under `CCN(CC)CC(=O)Oc1ccc(NC(C)=O)cc1` stands -5.08%; under `CNC(=O)[C@H](CC1=CN=C2C=CCC=C12)NC(=O)[C@@H](CC(=O)NO)CC(C)C`, 3.1%; under `C[C@@H]1C[C@H]2[C@@H]3CCC4=CC(=O)C=C[C@]4(C)[C@@]3(F)[C@@H](O)C[C@]2(C)[C@@]1(O)C(=O)COC(=O)c1ccncc1`, -8.37%.
With `CC[C@H]1OC(=O)[C@H](C)[C@@H](O[C@H]2C[C@@](C)(OC)[C@@H](O)[C@H](C)O2)[C@H](C)[C@@H](O[C@@H]2O[C@H](C)C[C@H](N(C)C)[C@@H]2O)[C@](C)(OC)C[C@@H](C)C(=O)[C@H](C)[C@@H](O)[C@]1(C)O`, the activation is -25.1%.
`Cc1cc(NC(=O)C2=C(O)c3ccccc3S(=O)(=O)N2C)no1`: the activation is -0.837%.
On the same count and under the same terms, with `N[C@@H](Cc1cc(I)c(O)c(I)c1)C(=O)O` the figure was 4.18%.
The same measure, in the same setting: under `CCOC(=O)c1cccc(N)c1` stands -1.67%; under `CC1(C)S[C@@H]2[C@H](NC(=O)C(c3ccccc3)S(=O)(=O)O)C(=O)N2[C@H]1C(=O)O` (stereo not given in full), -13%.
In the case of `Cc1c2oc3c(C)ccc(C(=O)N[C@@H]4C(=O)N[C@H](C(C)C)C(=O)N5CCC[C@H]5C(=O)N(C)CC(=O)N(C)[C@@H](C(C)C)C(=O)O[C@@H]4C)c3nc-2c(C(=O)N[C@@H]2C(=O)N[C@H](C(C)C)C(=O)N3CCC[C@H]3C(=O)N(C)CC(=O)N(C)[C@@H](C(C)C)C(=O)O[C@@H]2C)c(N)c1=O` (I: T[dV]P[Sar][NMeV] / II: T[dV]P[Sar][NMeV]; ester I:1-I:C, II:1-II:C; linker I:N-II:N via Actinocin(9to1)), the Potency was 11 nM (active).
Take `N[C@H](C(=O)O)c1ccc(O)cc1`: the activation was -13.4%.
For `C[C@@H]1CC[C@@]2(OC1)O[C@H]1C[C@H]3[C@@H]4CC[C@H]5C[C@@H](O)CC[C@]5(C)[C@H]4CC(=O)[C@]3(C)[C@H]1[C@@H]2C`, the activation was -17.6%.
Take `O=C1CN(/N=C/c2ccc([N+](=O)[O-])o2)C(=O)N1`: the activation was -7.53%.
Same read-out and setting: with `CNCCN1CCC(OCc2ccccc2)CC1` the figure was -13.4%; with `O=c1ccn([C@@H]2O[C@H](CO)[C@H](O)[C@H]2O)c(=O)[nH]1`, 8.95%.
